Screens as filed in PubChem.
Rows were chosen to be rich in hits. Some 5.8% of all compounds tested hit in one or more screens of this group.
SW480 rerep: inducers of DNA re-replication in SW480 colon cancer cells; SW480 DNA re-replication, Hoechst DNA content imaging, 48 h; 1.8% of 340,000 active; Potency, µM (highest dose often 46.1 µM), without a hit: at the top dose re-replication activation, usual class: activators; note: % of control where 0% means no effect; nearly all actives have a fitted effect of over 55% in size
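Compounds, transferred as 23 nL by pin tool, were incubated with cells for 48 hr; DNA content per nucleus was then quantified by Hoechst staining and fluorescence plate imaging.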
KB-V1 cytotox: KB-V1 MDR subline cytotoxicity. 3.4% of 400,000 active. KB-V1 MDR cells viability, CellTiter-Glo, 72 h. Potency, µM (top dose mostly 46.1 µM), actives largely listed as cytotoxic. AID 1347076; note: % is set by controls: 0 for no effect and ±100 for the full control effect; nearly all actives have a fitted effect of over 60% in size
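qHTS viability screen in drug-selected KB-V1 MDR cells: 72 h compound treatment at 37 degrees C, ATP luminescence end point.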
MCF10A rereplic: inducers of DNA re-replication in MCF 10A breast cells. MCF 10A DNA re-replication, Hoechst nuclear intensity, 48 h. Potency, µM (doses to about 46.1 µM), inactives show top-dose activity, positive = re-replication, hits mostly activators. 2.9% of 350,000 active. AID 624296; note: % of control where 0% means no effect; nearly all actives have a fitted effect of over 50% in size
PINK1 expr mod: PINK1 expression modulation | PINK1 immunofluorescence, high-content cytometry, 24 h | Potency, µM (top dose mostly 76.6 µM), without a hit: at the top dose activation (PINK1 increase), actives largely listed as activators | 0.2% of 410,000 active | AID 624263; active = well fitted activation curve with a large enough effect; inconclusive = small, poorly fitted or top-dose-only effect; cell line not stated here; note: % of control where 0% means no effect; nearly all actives have a fitted effect of over 65% in size
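A stable cell line was treated with compounds at 5 concentrations for 24 hours, with CCCP as control. PINK1 levels and mitochondrial localization were measured by immunofluorescence with mitochondrial, cell and nuclear markers after fixation, read by laser-scanning cytometry.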
KB-3-1 cytotox: kills parental KB-3-1 adenocarcinoma cells | Potency, µM (titrated, usually from 46.1 µM), most hits filed as cytotoxic | KB-3-1 viability, CellTiter-Glo ATP luminescence, 72 h | 1.4% of 400,000 active; note: % is set by controls: 0 for no effect and ±100 for the full control effect; nearly all actives have a fitted effect of over 60% in size
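Luminescent ATP read-out (CellTiter-Glo) measures survival of drug-naive KB-3-1 cells after 72 h compound exposure at 37 °C. Titration series was screened from lowest to highest concentration, with DMSO vehicle plates as background controls.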
12-LOX inh: blocks human arachidonate 12S-lipoxygenase. AID 1671190. 1.1% of 580,000 active. P18054. Potency, µM (top dose mostly 108 µM), without a hit: at the top dose activity change, negative = inhibition, most hits filed as inhibitors. purified 12hLO, xylenol orange hydroperoxide absorbance; note: % is set by controls: 0 for no effect and ±100 for the full control effect
Target sequence (P18054 whole entry, looked up): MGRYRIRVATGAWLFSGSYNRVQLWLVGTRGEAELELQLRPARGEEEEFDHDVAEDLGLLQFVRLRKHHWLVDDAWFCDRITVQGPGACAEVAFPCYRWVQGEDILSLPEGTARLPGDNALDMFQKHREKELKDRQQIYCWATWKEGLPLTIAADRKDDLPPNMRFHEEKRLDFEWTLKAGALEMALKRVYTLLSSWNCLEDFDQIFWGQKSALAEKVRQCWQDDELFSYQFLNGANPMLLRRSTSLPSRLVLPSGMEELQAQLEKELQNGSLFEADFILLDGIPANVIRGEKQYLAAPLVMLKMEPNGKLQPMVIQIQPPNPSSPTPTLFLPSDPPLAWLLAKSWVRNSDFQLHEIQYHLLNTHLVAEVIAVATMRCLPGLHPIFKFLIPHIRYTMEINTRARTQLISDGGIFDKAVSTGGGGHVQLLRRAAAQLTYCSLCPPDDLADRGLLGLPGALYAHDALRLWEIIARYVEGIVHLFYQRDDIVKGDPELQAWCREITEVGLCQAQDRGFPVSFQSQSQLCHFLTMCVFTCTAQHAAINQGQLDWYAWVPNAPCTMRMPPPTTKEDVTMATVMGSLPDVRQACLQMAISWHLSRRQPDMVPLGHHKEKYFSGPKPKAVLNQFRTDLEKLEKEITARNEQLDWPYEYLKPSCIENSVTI
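Hydroperoxide product was detected by ferrous iron/xylenol orange as the 573 to 405 nm absorbance ratio. Arachidonic acid at 40 uM (final) was turned over for 30 min at room temperature by 150 nM human 12hLO, pH 7.0 Hepes buffer, after 15 min compound preincubation.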
The depositor's hits bear a star; ! = repeats disagree; [ ] = another dose, or the depositor's remark. Unless noted, calls come from the whole dose curve; as a rule, active = well fitted curve in the direction sought with a large enough effect; inconclusive = small, poorly fitted or top-dose-only effect, or another doubt; inactive = no such curve, though single readings can be large; an effect the other way counts as inactive or inconclusive. Potency is the fitted concentration of half-maximal effect.

Results for COc1ccc(-c2c[n+](CC(=O)OC3CC(C)CCC3C(C)C)c3n2CCC3)cc1 (centres undefined) ?
SW480 rerep: -32.3%; KB-V1 cytotox: inactive; MCF10A rereplic: 0.82µM*; PINK1 expr mod: 39.8µM*; KB-3-1 cytotox: inactive; 12-LOX inh: 6.9%

How did O=S(=O)(Nc1ccc2c(c1)oc1ccccc12)N1CCCC1 do in these assays?
SW480 rerep: -1.9%; KB-V1 cytotox: inactive; MCF10A rereplic: -15.5%; PINK1 expr mod: -1.8%; KB-3-1 cytotox: inactive; 12-LOX inh: -28.8%

How did COc1cc(C2C3=C(CCCC3=O)OC3=C2C(=O)CCC3)ccc1OCc1cccc(F)c1 do in these assays?
12-LOX inh: 6.8%

How did CCCN(CCC)c1nc(N)c(C#N)c(CC#N)c1C#N do in these assays?
SW480 rerep: 13.6%; KB-V1 cytotox: inactive; MCF10A rereplic: 6.51µM*; PINK1 expr mod: 18.4%; KB-3-1 cytotox: inactive

How did CCCCCCN1C=C/C(=C\C=C(C#N)C#N)c2ccccc21 do in these assays?
SW480 rerep: -6.8%; KB-V1 cytotox: inconclusive; MCF10A rereplic: -2.6%; PINK1 expr mod: -0.8%; KB-3-1 cytotox: 16.4µM*; 12-LOX inh: -3.7%

What do the screens show for `Cc1ccccc1NC(=S)NCCSc1ccc(Cl)cc1`?
SW480 rerep: -1.1%; KB-V1 cytotox: inconclusive; MCF10A rereplic: inconclusive; PINK1 expr mod: 20.7%; KB-3-1 cytotox: inactive; 12-LOX inh: 44.7µM*

What do the screens show for `CN1C=C/C(=C\c2cc[n+](C)c3ccccc23)c2ccccc21`?
SW480 rerep: -23.5%; KB-V1 cytotox: inactive; MCF10A rereplic: 0.581µM*; PINK1 expr mod: 5.01µM*; KB-3-1 cytotox: inactive; 12-LOX inh: inconclusive

Results for O=C(NC1CCN(Cc2ccccc2)CC1)c1cccc2c1CCN2C(=O)c1ccccc1 ?
12-LOX inh: -1.5%

Results for Cc1cc(NC(=O)CCN2C(=O)C3C4CCC(C4)C3C2=O)c(C)cc1Br (centres undefined) ?
SW480 rerep: -2.1%; KB-V1 cytotox: 14.6µM*; MCF10A rereplic: 4.2%; PINK1 expr mod: 3.1%[38.3 µM]; KB-3-1 cytotox: inactive; 12-LOX inh: -31.2%

Results for FC(F)(F)c1cc(Cl)c2nc(-c3ccc(Cl)cc3)c(Cc3ccsc3)n2c1 ?
KB-V1 cytotox: inactive; PINK1 expr mod: 2.5%; KB-3-1 cytotox: 11.6µM*; 12-LOX inh: 0.0%

Results for Cn1sc(NC(=O)c2ccccc2Cl)nc1=O ?
SW480 rerep: -2.4%; KB-V1 cytotox: inactive; MCF10A rereplic: 3.4%; PINK1 expr mod: -1.7%; KB-3-1 cytotox: inactive; 12-LOX inh: 44.7µM*

Results for CCC(C)SSC(C)CC (centres undefined) ?
12-LOX inh: 14.9%[176 µM]

What do the screens show for `Cc1ccc(-n2cc3c(-c4cccc(Br)c4)nnc(C)c3n2)cc1`?
SW480 rerep: -0.5%; KB-V1 cytotox: 16.4µM*; MCF10A rereplic: 13.8%; PINK1 expr mod: inconclusive; KB-3-1 cytotox: inconclusive; 12-LOX inh: 0.0%

Results for O=C(NC(Cc1c[nH]c2ccccc12)C(=O)O)OCC1c2ccccc2-c2ccccc21 (centres undefined) ?
KB-V1 cytotox: inactive; PINK1 expr mod: -0.1%; KB-3-1 cytotox: inactive; 12-LOX inh: 35.5µM*

How did C=C1CCC2C(C)(C)[C@H](O)CC[C@@]2(C)[C@@H]1COc1cc(=O)oc2ccccc12 (some centres undefined) do in these assays?
SW480 rerep: -2.9%; KB-V1 cytotox: inactive; MCF10A rereplic: inconclusive; PINK1 expr mod: 1.4%; KB-3-1 cytotox: inactive; 12-LOX inh: 13.1%

Results for CCn1c2ccccc2c2cc(NC(=O)c3cc(OC)c(OC)c(OC)c3)ccc21 ?
SW480 rerep: 0.82µM*; KB-V1 cytotox: inconclusive; MCF10A rereplic: inconclusive; PINK1 expr mod: 7.1%; KB-3-1 cytotox: 0.581µM*; 12-LOX inh: 2.8%[57.4 µM]

Results for CC(C)N(Cc1ccccc1)C(=O)c1nc(-c2ccc(Cl)cc2)n2c1CCCCC2 ?
KB-V1 cytotox: 16.4µM*; PINK1 expr mod: inconclusive; KB-3-1 cytotox: inactive; 12-LOX inh: inconclusive

Results for COc1ccc(Br)cc1/C=C/C(=O)Nc1ccc2ccccc2c1 ?
SW480 rerep: -1.9%; KB-V1 cytotox: inactive; MCF10A rereplic: inconclusive; PINK1 expr mod: 4.2%; KB-3-1 cytotox: inactive; 12-LOX inh: -7.8%

What do the screens show for `Cc1ccc(CN(C)C(=O)Cc2c(C)nc3ccccc3c2C)o1`?
12-LOX inh: -4.5%

What do the screens show for `CN(C)Cc1ccc(CNC(=O)CNC(=O)Nc2ccccc2)cc1`?
12-LOX inh: 13.7%

Results for CN(C)S(=O)(=O)Oc1ccsc1C(=O)Nc1ccc(Cl)c(Cl)c1 ?
SW480 rerep: 10.1%; KB-V1 cytotox: inconclusive; MCF10A rereplic: inconclusive; PINK1 expr mod: 4.2%; KB-3-1 cytotox: inactive; 12-LOX inh: -23.6%

Results for CC(C)n1c(=S)[nH]c2c1c(=O)[nH]c(=O)n2C ?
SW480 rerep: -1.9%; KB-V1 cytotox: inactive; MCF10A rereplic: -4.9%; PINK1 expr mod: 1.5%; KB-3-1 cytotox: inactive; 12-LOX inh: 5.01µM*

What do the screens show for `CCOC(=O)N1CCN(c2c(NCc3cccs3)c(=O)c2=O)CC1`?
SW480 rerep: inconclusive; KB-V1 cytotox: inactive; MCF10A rereplic: 18.4µM*; PINK1 expr mod: 10.6%; KB-3-1 cytotox: 6.51µM*; 12-LOX inh: -5.5%[57.4 µM]

What do the screens show for `COc1ccc(O)c(/C=N/NC(=S)Nc2cccc(S(=O)(=O)N(C)C)c2)c1`?
SW480 rerep: inconclusive; KB-V1 cytotox: 4.11µM*; MCF10A rereplic: 14.6µM*; PINK1 expr mod: -1.9%; KB-3-1 cytotox: inactive; 12-LOX inh: inconclusive

Results for N#CC(C(=O)c1ccc(SC(F)F)cc1)c1ccccn1 (centres undefined) ?
12-LOX inh: -6.3%

What do the screens show for `CC(C(=O)Nc1cccc([N+](=O)[O-])c1)N1CCN(C/C=C/c2ccccc2)CC1` (centres undefined)?
SW480 rerep: 8.5%; KB-V1 cytotox: 3.66µM*; MCF10A rereplic: -1.9%; PINK1 expr mod: -2.1%; KB-3-1 cytotox: inactive; 12-LOX inh: -25.0%

Results for N#C/C(=C/c1cccc(C#N)c1)c1nc2ccccc2[nH]1 ?
12-LOX inh: 32.1%

Results for COc1ccc2oc(-c3ccccc3)c(C(=O)Nc3ccc(N(C)C(C)=O)cc3)c2c1 ?
12-LOX inh: 32.1%

Results for O=C(NCc1ccccc1)c1cc2nc(C3CC3)cc(C(F)(F)F)n2n1 ?
SW480 rerep: -2.3%; KB-V1 cytotox: 23.1µM*; MCF10A rereplic: 9.3%; PINK1 expr mod: -1.2%; KB-3-1 cytotox: inactive; 12-LOX inh: 0.0%
